Values joined by “and” are separate entries in the source; they are usually repeats but may differ in a detail not shown here. Identical values can stand only once. The whole screen tested about 650,000 compounds, of which about 6,800 (1%) were called active. This is one part of a sample in which actives are shown more often than they occur. Values without a mark were called inactive. Cut-off read from the data, not from the text of the source: active = activation above about 4.9%; inactive = the rest.
These molecules were tested against G-protein coupled receptor 151 (Homo sapiens) (UniProt Q8TDV0) (assay: activators of human GPR151, primary screen, cell-based, PathHunter beta-arrestin, luminescence (AID 1508602;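 note: 0% = median of compound wells and 100% = cells with positive control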)). Conditions: PathHunter beta-arrestin GPR151 cells, at 11.2 µM, stronger effect = higher value.
Chain of G-protein coupled receptor 151 (Homo sapiens) (Q8TDV0 whole entry, looked up): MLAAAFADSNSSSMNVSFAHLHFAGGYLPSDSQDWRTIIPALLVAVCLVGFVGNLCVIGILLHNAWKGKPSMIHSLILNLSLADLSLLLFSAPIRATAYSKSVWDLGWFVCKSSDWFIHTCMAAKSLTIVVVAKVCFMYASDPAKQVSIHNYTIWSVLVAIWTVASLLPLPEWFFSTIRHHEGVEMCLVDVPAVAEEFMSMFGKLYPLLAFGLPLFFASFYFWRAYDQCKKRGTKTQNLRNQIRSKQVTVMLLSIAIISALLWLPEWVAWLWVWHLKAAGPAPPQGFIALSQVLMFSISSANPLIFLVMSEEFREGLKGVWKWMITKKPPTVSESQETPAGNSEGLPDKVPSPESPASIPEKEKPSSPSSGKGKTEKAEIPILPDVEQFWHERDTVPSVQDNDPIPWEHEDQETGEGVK
For O=C(NCCN1CCOCC1)C(=O)NCC1OCCCN1S(=O)(=O)c1ccccc1 (stereo not given), the activation was -0.042%.
For CCOc1ccc(C(=O)Nc2nnc(CC)s2)cc1[N+](=O)[O-], the activation was 7.7% (active).
O=CN1CCN(CCC(=O)Nc2ccccc2)CC1 was tested, and the activation was 5.13% (active).
Cc1c(NC(=O)c2nn3c(C(F)(F)F)cc(-c4ccc(Cl)cc4)nc3c2Cl)c(=O)n(-c2ccccc2)n1C showed an activation of -1.62%.
For Cc1cc2c(cc1S(=O)(=O)CCC(=O)Nc1ccccc1Cl)OCC(=O)N2, the activation was 12% (active).
Work on COc1cccc(CC(=O)N2CCc3nc(COc4ccccc4)c4c(c3C2)CO[C@@H](C)C4)c1 yielded an activation of 4.35%.
In the case of CCC(C)(C)NC(=O)CN(C(=O)c1csnn1)c1cccc(C)c1C, the activation is reported as -1.04%.
COc1ccc(NC(=O)c2cc(S(=O)(=O)N3CCCCC3)ccc2F)cc1 was tested, and the activation was -0.423%.
In the case of N#Cc1ccccc1CSc1nc2ccccc2o1, the activation is reported as -1.07%.
Molecule CCCc1nnc(NC(=O)C(C)Oc2ccccc2)s1 (stereo not given) has an activation of 0.536%.
In the case of Cc1cccc(-n2nc3c(c2NC(=O)CCC2CCCCC2)CS(=O)(=O)C3)c1C, the activation is reported as 5.19% (active).
NC(=O)c1c(NC(=O)c2ccccc2F)sc2c1CCCCCC2 showed an activation of 1.12%.
CCCOc1ccc([N+](=O)[O-])cc1C1NC(=S)NC(C)=C1C(=O)OC (stereo not given) showed an activation of -1.65%.
In the case of O=C(Nc1cccc(-c2nnc3n2CCCCC3)c1)c1ccc(=O)n(Cc2ccccc2)n1, the activation is reported as -1.56%.
With O=[N+]([O-])c1ccccc1S(=O)(=O)NCCSCc1ccc(Cl)cc1 the activation was -0.348%.
CCCCOC(=O)C1=C(C)NC2=C(C(=O)CCC2)C1c1ccccc1[N+](=O)[O-] (stereo not given) was tested, and the activation was 1.59% and 0.946%.
In the case of CCC(CC)C(=O)N1CCN(Cc2nc3sc(C)c(C)c3c(=O)[nH]2)CC1, the activation is reported as 5.71% (active).
Cc1ccc(/C=C2/C(=O)NC(=O)N(c3ccccc3)C2=O)cc1[N+](=O)[O-] was tested, and the activation was 7.87% (active).
O=C(Cc1ccccc1)N/N=C/c1ccc([N+](=O)[O-])cc1 was tested, and the activation was -0.27%.
COc1ccc(NC(=O)c2ccc(F)c3ccccc23)cc1 showed an activation of 0.361%.
Molecule Cc1nc2nc(SCc3c(F)cccc3Cl)nn2c(C)c1Cc1c(F)cccc1Cl has an activation of 0.427%.
Molecule Cc1ccccc1NC(=O)CCS(=O)(=O)c1ccc2c(c1)OCC(=O)N2 has an activation of -0.0759%.
In the case of Cc1ccccc1C(=O)NNC(=O)c1ccc(NC(=O)C(C)C)cc1, the activation is reported as 1.54%.
In the case of CCCCCn1c(=S)[nH]c2cc(C(=O)NCc3ccc4c(c3)OCO4)ccc2c1=O, the activation is reported as -1.93%.
COc1ccc(-c2nnc(SCC(=O)Nc3ccc4c(c3)OCCO4)o2)cc1OC showed an activation of 0.0025%.
Molecule CCOC(=O)C1CCN(C(=O)CN2C(=O)c3cccnc3Oc3ccc(C)cc32)CC1 has an activation of 2.66%.
NC(=O)c1ccccc1NS(=O)(=O)c1cc(C(=O)O)c(Cl)cc1Cl gave an activation of 1.03%.
For O=C(CC12CC3CC(CC(C3)C1)C2)Nc1ccc2oc(=O)ccc2c1, the activation was 6.05% (active).
With CC(C)CNC(=O)c1ccc(F)c(S(=O)(=O)N2CCOCC2)c1 the activation was 1.07%.
CCc1ccc(NS(=O)(=O)c2ccc(Cl)cc2)cc1 was tested, and the activation was 5.43% (active).
For CC(=O)Nc1ccc(NC(=O)c2ccc3nc(Br)sc3c2)cc1, the activation was 6.16% (active).
COc1cccc(-c2ccccc2NC(=O)C2CCN(C3CCOCC3)CC2)c1 showed an activation of 0.21%.
Molecule CC1(C)C(=O)C2(C(=O)Nc3cccc(C(F)(F)F)c3)CCC1C2 (stereo not given) has an activation of -0.111%.
Cc1ccc(C2CC(c3cccs3)=NN2C(=O)CSc2nnc(CNC(=O)c3cccs3)n2Cc2ccccc2)cc1 (stereo not given) gave an activation of -0.904%.
In the case of CCc1ccc(N2N=C(C)/C(=C/c3ccc(-c4ccc(S(N)(=O)=O)cc4)o3)C2=O)cc1, the activation is reported as -0.641%.
Molecule COc1ccc(C(=O)CCNC(C(=O)O)C(C)O)cc1 (stereo not given) has an activation of -0.172%.
O=C(NC1CCCCCC1)c1ccc(NS(=O)(=O)c2cccs2)cc1 gave an activation of 2.64%.
Molecule CC(=O)c1c(C)[nH]c(C(=O)CN2CCN(C(=O)c3ccccc3)CC2)c1C has an activation of 0.331%.
CC[n+]1c(/C=C/c2ccc(N(C)C)cc2)oc2ccccc21 was tested, and the activation was -0.273%.
With CCOC(=O)N1CCN(C(=O)CSc2nnc(-c3ccc(OC)cc3)o2)CC1 the activation was -0.713%.
For C=CCn1c(SCC(=O)Nc2nc(C)cs2)nnc1C(C)NC(=O)c1cccs1 (stereo not given), the activation was 0.0682%.
O=C1CN(CC(=O)Nc2c(Cl)cc(Cl)cc2Cl)CCN1 gave an activation of 0.357%.
COc1cc(C(=O)NCCC(=O)NCC2COc3ccccc3O2)cc(OC)c1OC (stereo not given) gave an activation of -0.141%.
With COc1ccc(C2(C(=O)Nc3ccc(C(=O)NCc4ccccc4)cc3)CCOCC2)cc1 the activation was 0.34%.
For Cc1ccc2c(c1)N(C(=O)Cn1cc(-c3ccccc3)c(N(C)C)n1)CCO2, the activation was -0.0851%.
With COc1ccc(C2=NN(C(=O)c3cc(OC)c(OC)c(OC)c3)C(c3ccc(Cl)cc3)C2)cc1OC (stereo not given) the activation was 7.04% (active).
In the case of COC(=O)CCC(=O)Nc1ccc(S(=O)(=O)N2CCOCC2)cc1, the activation is reported as -0.0636%.
O=C(c1cc(COc2ccc3ncccc3c2)on1)N1C[C@@H]2CCC[C@H]1C2 gave an activation of 0.767%.
In the case of O=C(C(Cc1ccccc1)N1C(=O)C2C3CCC(C3)C2C1=O)N1CCOCC1 (stereo not given), the activation is reported as 0.906%.
For COc1ccc(N2C(=O)C3CCCN3C2c2cccc(OC)c2)cc1 (stereo not given), the activation was 6.4% (active).
Work on O=C(CC1C(=O)NCCN1CCc1ccccc1)NCCCn1ncc2ccccc21 (stereo not given) yielded an activation of 0.711%.
Work on O=c1c(Cl)c(-c2ccccc2)oc2ccccc12 yielded an activation of -1.04%.
With O=C(NC1CCCCC1N1C(=O)CSC1=O)c1ccccc1F (stereo not given) the activation was 0.048%.
In the case of COc1cc(Nc2ccnc(Nc3ccc(N4CCOCC4)cc3)n2)cc(OC)c1OC, the activation is reported as 5.76% (active).
With CCc1nc2ccccc2c2nn(CC(=O)NCCc3ccc(OC)c(OC)c3)c(=O)n12 the activation was 0.488%.
COc1ccc(/C(=N/C(N)=S)Nc2ccccc2)cc1 gave an activation of -0.629%.
C=CCN(CC=C)C(=O)CSc1nnc2c3ccccc3n(C)c2n1 showed an activation of 0.64%.
Fc1ccc(C2Oc3ccc(Cl)cc3C3CC(c4cccs4)=NN32)cc1 (stereo not given) was tested, and the activation was 0.238%.
Molecule Cc1cnc(CN(C)C(=O)CC2(c3ccccc3C)CC(=O)N(CCN(C)C)C2=O)[nH]1 (stereo not given) has an activation of 1.18%.
CCOC(=O)c1sc(NC(=O)C(C)Sc2nnc(CNC(=O)c3ccc(OC)cc3)n2Cc2ccccc2)c(C(=O)OCC)c1C (stereo not given) gave an activation of -1.72%.
O=C(O)CCC(=O)N1N=C(c2ccc(O)cc2)CC1c1ccc(Br)cc1 (stereo not given) showed an activation of 0.932%.
CN(C)C(=O)c1cc(-c2cn[nH]c2)ccc1NC(=O)OCc1ccccc1 was tested, and the activation was 0.0349%.
Cc1cc(=O)[nH]c(SCC(=O)Nc2ccccn2)n1 was tested, and the activation was 0.382%.
CSc1ccc(/C=N/NC(N)=S)cc1 gave an activation of 0.328%.
N#CCCN1c2ccccc2Sc2ccc(C(F)(F)F)cc21 was tested, and the activation was 1.1%.
Work on CS(=O)(=O)N(CC(=O)Nc1ccc(F)cc1F)c1cc(Cl)c(Cl)cc1Cl yielded an activation of -0.649%.
With O=C(NC1CC1)c1ccc(-c2nc(NCCN3CCOCC3)c3[nH]cnc3n2)cc1 the activation was 2.27%.
CC1CCCN(CC(O)COc2ccc3c(c2)OCO3)C1 (stereo not given) showed an activation of -0.477%.
With O=C(/C=N/Nc1ccc([N+](=O)[O-])cc1[N+](=O)[O-])c1ccco1 the activation was 0.644%.
CC(NS(=O)(=O)c1ccc([N+](=O)[O-])cc1)C(=O)N/N=C/c1ccc(O)cc1 (stereo not given) showed an activation of 0.173%.
In the case of CN1C(=O)NC(=O)/C(=C\c2ccc(-c3ccc(Br)c(Cl)c3)o2)C1=O, the activation is reported as -0.645%.
In the case of CCSCCOC(=O)C1=C(C)NC2=C(C(=O)CC(c3cccs3)C2)C1c1cc(OC)c(O)c([N+](=O)[O-])c1 (stereo not given), the activation is reported as 0.362%.
For COc1cc(/C=N/N=C2/NC(=O)CS2)ccc1OC(=O)c1ccccc1C, the activation was 10.4% (active).
Cc1nnc(SCC(=O)Nc2cccc(Cl)c2)[nH]c1=O was tested, and the activation was 0.326%.
For CCOC(=O)C1=CN(c2ccc(C)cc2)C=C(C(=O)OCC)C1c1ccc(Cl)c(Cl)c1, the activation was 1.19%.
Molecule CCN(CC)c1nc(NCc2ccccc2)nc(NCc2ccc3c(c2)OCO3)n1 has an activation of 0.801%.
In the case of Cc1ccc(NCC(=O)N/N=C\c2ccc(I)o2)cc1, the activation is reported as 5.65% (active).
In the case of COc1ccc(NC(=O)c2nn3c(C(F)(F)F)cc(-c4ccccc4)nc3c2Br)c(OC)c1, the activation is reported as 2.64%.
Cc1ccc(CNC(=O)CN(C)S(=O)(=O)c2ccccc2)cc1 was tested, and the activation was -0.21%.
Molecule CN1C(=O)c2ccc(NC(=O)CCn3c(=O)oc4ccccc43)cc2C1=O has an activation of -1.74%.
With CN1CCN(c2ccc(-c3nc4ccc(C(=O)NCc5ccccc5)cc4s3)cc2)CC1 the activation was -0.195%.
CC12c3ccccc3C(c3ccccc31)C1C(=O)N(c3ccc(C(=O)O)cc3)C(=O)C12 (stereo not given) gave an activation of -0.384%.
With CCOc1cc2c(cc1OCC)C(c1ccc(OC)c(C)c1)NCC2 (stereo not given) the activation was 0.975%.
For CN1C(=O)c2ccc(N3C(=O)c4cccc([N+](=O)[O-])c4C3=O)cc2C1=O, the activation was 5.16% (active).
COc1ccc(NC(=O)Cc2ccc(C)cc2)cc1 gave an activation of -2.5%.
In the case of CC1(C(=O)Nc2cccc(C(F)(F)F)c2)CC2c3ccccc3C1c1ccccc12 (stereo not given), the activation is reported as 6.33% (active).
CCCNC(=O)N1CCC2(CC1)OCc1ccccc1O2 was tested, and the activation was -0.163%.
CCOC(=O)c1ccc(NC(=O)c2nn(Cc3ccccc3)c(=O)c3ccccc23)cc1 showed an activation of -0.0773%.
With COc1ccccc1Cc1nc(-c2ccc(OC)c(OC)c2)no1 the activation was 1.66%.
Molecule CCOC(=O)C1=CN(c2ccc(OCC)cc2)C=C(C(=O)OCC)C1c1ccc(OC)cc1 has an activation of 0.997%.
In the case of Cc1ccc(NC(=O)CCn2c(=O)oc3ccccc32)cc1Cl, the activation is reported as 10.6% (active).
Molecule O=C(/C=C/c1ccccc1Cl)Nc1ccc(I)cc1 has an activation of 1.42%.
Cc1ccc(Cn2c(=S)[nH]c3ccc(Cl)cc3c2=O)cc1 was tested, and the activation was 0.529%.
With CC(=O)c1ccc(NC(=O)c2ccc(CN(c3ccc(C)c(C)c3)S(C)(=O)=O)cc2)cc1 the activation was 5.09% (active).
COc1ccc(NC(=O)Cn2nnc(-c3ccccc3NC(=O)c3cccc(C)c3)n2)cc1 gave an activation of -0.639%.
